Measured values taken from PubChem BioAssay (NCI).
Where “and” joins values, the source holds several entries; their conditions need not be identical. Equal values may be shown once. The panel holds about 79,000 compounds, 15% with a hit somewhere; the sample as a whole holds those more often. Some structures have more than one record in an assay (separate samples or runs), and their calls can disagree. Calls of active or inactive are those of the source. Cut-off read from the data, not from the text of the source: active = growth inhibition above about 70%; inactive = the rest.

What was measured:
[1] = NCI Yeast Anticancer Drug Screen. Data for the rad50 strain (AID 155);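 note: 0% = growth of vehicle-only cultures of the same strain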; conditions: S. cerevisiae rad50 strain growth inhibition, stronger effect = higher value
Summary of the method: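 DNA repair mutant yeast, compound exposure, growth read-out; inhibition is taken relative to vehicle.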

[2] = NCI Yeast Anticancer Drug Screen. Data for the mec2-1 strain (AID 157); conditions: S. cerevisiae mec2-1 strain, stronger effect = higher value
Summary of the method: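 mec2-1 yeast strain, carrying an alteration in DNA damage repair or cell cycle control, was exposed to compounds; growth inhibition was measured relative to vehicle-treated controls.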

[3] = NCI Yeast Anticancer Drug Screen. Data for the sgs1 mgt1 strain (AID 161);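 note: 0% = growth of cultures given vehicle only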; conditions: S. cerevisiae sgs1 mgt1 strain, stronger effect = higher value
Summary of the method: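 Yeast cells carrying a defined DNA-repair defect were exposed to test compounds. Growth inhibition was measured relative to vehicle-treated controls.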

[4] = NCI Yeast Anticancer Drug Screen. Data for the cln2 rad14 strain (AID 165);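 note: 0% = growth equal to vehicle treated cultures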; conditions: S. cerevisiae cln2 rad14 strain, stronger effect = higher value
Summary of the method: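 Yeast carrying cln2 and rad14 alterations (cell cycle control and DNA damage repair) were exposed to compounds. Growth inhibition was measured against vehicle-treated controls.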

[5] = NCI Yeast Anticancer Drug Screen. Data for the bub3 strain (AID 167); conditions: S. cerevisiae bub3 mutant strain, stronger effect = higher value
Summary of the method: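 In this screen, a yeast mutant lacking normal mitotic checkpoint function is challenged with compound. Relative growth versus vehicle gives the inhibition value.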

[6] = NCI Yeast Anticancer Drug Screen. Data for the mlh1 rad18 strain (AID 175); conditions: S. cerevisiae mlh1 rad18 strain growth inhibition, stronger effect = higher value
Summary of the method: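 Growth inhibition of the yeast strain was measured after compound exposure and expressed relative to vehicle-treated controls. The strain carries defined defects in DNA damage repair.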

[7] = at 5.0 µM (retest, dose inferred, filed as 0.5)
[8] = at 50.0 µM (retest, dose inferred, filed as 5.0)

Measured: growth inhibition

Nc1ccc2cc(Br)ccc2c1
inactive: [1]; [7] -11% | [1]; [8] 26% | [2]; [7] -2% | [2]; [8] 10% | [2]; at 50.0 µM 30.6% | [3]; [7] -10% | [3]; [8] 11% | [3]; at 50.0 µM 46.6% | [4]; [7] -31% | [4]; [8] -9% | [4]; at 50.0 µM 31.1% | [5]; [7] -8% | [5]; [8] 14% | [5]; at 50.0 µM 45.9% | [6]; [7] -16% | [6]; [8] 20% | [6]; at 50.0 µM 57.4%
active: [1]; at 50.0 µM 75.5%

CCNC(=O)O/N=C1/C=C2CC[C@@H]3C(CC[C@@]4(C)C3CC[C@@H]4OC(=O)NCC)[C@@]2(C)CC1 (some centres not stated)
inactive: [1]; [8] 66% | [2]; [8] 45% | [4]; [8] 14% | [5]; [8] 58% | [6]; [8] 69%
active: [1]; [7] 94% | [1]; at 50.0 µM 97.8% | [2]; [7] 97% | [2]; at 50.0 µM 98.1% | [3]; [7] 97% | [3]; [8] 72% | [3]; at 50.0 µM 97.5% | [4]; [7] 96% | [4]; at 50.0 µM 96.2% | [5]; [7] 93% | [5]; at 50.0 µM 97.2% | [6]; [7] 97% | [6]; at 50.0 µM 97.5%

N=C(N)c1ccccc1
active: [1]; [8] 79%
inactive: [1]; [7] 12% | [2]; [7] -1% | [2]; [8] 20% | [2]; at 50.0 µM 5.4% and 2.1% | [3]; [7] 2% | [3]; [8] 23% | [3]; at 50.0 µM -1.6% and 17.9% | [4]; [7] 6% | [4]; [8] 13% | [4]; at 50.0 µM -0.6% and 49.5% | [5]; [7] -2% | [5]; [8] 8% | [5]; at 50.0 µM 6.9% and 25.4% | [6]; [7] -2% | [6]; [8] 22% | [6]; at 50.0 µM -14.5% and 46.6%
-2.25% (inactive) and 80.2% (active): [1]; at 50.0 µM

CCCCCCCCCCCCNCCc1ccccc1
active: [1]; [7] 99% | [1]; [8] 99% | [1]; at 50.0 µM 98.2% | [2]; [7] 99% | [2]; [8] 98% | [2]; at 50.0 µM 98.8% | [3]; [7] 99% | [3]; [8] 98% | [3]; at 50.0 µM 98.9% | [4]; [7] 99% | [4]; [8] 98% | [4]; at 50.0 µM 98% | [5]; [7] 99% | [5]; [8] 98% | [5]; at 50.0 µM 98.2% | [6]; [7] 99% | [6]; [8] 98% | [6]; at 50.0 µM 98.8%

O=C(COc1ccc(Cl)c(Cl)c1)N(Cc1ccccc1)Cc1ccc[n+](Cc2ccc(Cl)cc2S(=O)(=O)F)c1
inactive: [1]; [7] 8% | [1]; at 50.0 µM 54% | [2]; [7] 44% | [2]; [8] 42% | [2]; at 50.0 µM 54.9% | [3]; [7] 2% | [3]; [8] 62% | [3]; at 50.0 µM -0.3% | [4]; [7] 10% | [4]; at 50.0 µM 50.4% | [5]; [7] 2% | [5]; at 50.0 µM 42.4% | [6]; [7] 6% | [6]; at 50.0 µM 60.1%
active: [1]; [8] 84% | [4]; [8] 78% | [5]; [8] 82% | [6]; [8] 96%

C/C(=C\c1ccc2c(c1)OCO2)[N+](=O)[O-]
inactive: [2]; [7] 7% | [3]; [7] 16% | [4]; [7] -6% | [4]; at 50.0 µM 40.1% | [5]; [7] 10% | [5]; at 50.0 µM 51% | [6]; [7] 11%
active: [1]; [7] 93% | [1]; [8] 98% | [1]; at 50.0 µM 98.2% | [2]; [8] 100% | [2]; at 50.0 µM 73.5% | [3]; [8] 97% | [3]; at 50.0 µM 83.4% | [4]; [8] 99% | [5]; [8] 96% | [6]; [8] 99% | [6]; at 50.0 µM 70.8%

N=P(c1ccccc1)(c1ccccc1)c1ccccc1.[O]=[Cr](=[O])([OH])[O][Cr](=[O])(=[O])[OH]
active: [1]; [8] 80% | [1]; at 50.0 µM 71.3% | [2]; [8] 76% | [3]; [8] 91% | [5]; [8] 81%
inactive: [1]; [7] 9% | [2]; [7] 5% | [2]; at 50.0 µM 26.4% | [3]; [7] 16% | [3]; at 50.0 µM 37.3% | [4]; [7] -4% | [4]; [8] 50% | [4]; at 50.0 µM 8.95% | [5]; [7] -4% | [5]; at 50.0 µM 11.2% | [6]; [7] 4% | [6]; [8] 57% | [6]; at 50.0 µM 53.2%

CC1CCS(=O)(=O)CC1.[Cl][Hg][Cl]
active: [1]; [7] 98% | [1]; [8] 99% | [1]; at 50.0 µM 99.6% | [2]; [7] 99% | [2]; [8] 99% | [2]; at 50.0 µM 99.6% | [3]; [7] 99% | [3]; [8] 99% | [3]; at 50.0 µM 99.6% | [4]; [7] 99% | [4]; [8] 99% | [4]; at 50.0 µM 99.3% | [5]; [7] 99% | [5]; [8] 99% | [5]; at 50.0 µM 99.5% | [6]; [7] 99% | [6]; [8] 99% | [6]; at 50.0 µM 99.5%

c1ccc2c3ccn4cc5c(cc4c-3nc2c1)CCCC5
active: [1]; [8] 97% | [1]; at 50.0 µM 86.9% | [2]; [8] 98% | [2]; at 50.0 µM 86.6% | [3]; [8] 98% | [3]; at 50.0 µM 86.2% | [4]; [8] 96% | [4]; at 50.0 µM 73.2% | [5]; [8] 97% | [5]; at 50.0 µM 87% | [6]; [8] 98% | [6]; at 50.0 µM 85.2%
inactive: [1]; [7] 10% | [2]; [7] 23% | [3]; [7] 22% | [4]; [7] 6% | [5]; [7] 1% | [6]; [7] 26%
